{"source": "PubChem BioAssay (EPA / NIEHS)", "note": "Inconclusive results are not listed. Calls of active or inactive are those of the source. The calls were made as follows: active = hit-call score of the fitted dose curve at least 0.9, where 1 is the maximum; inconclusive = response in the unintended direction; inactive = score below 0.9.", "data": [{"biological_target": "Steroid hormone receptor ERR1 (Homo sapiens) (UniProt P11474)", "sequence (P11474 whole entry, looked up)": "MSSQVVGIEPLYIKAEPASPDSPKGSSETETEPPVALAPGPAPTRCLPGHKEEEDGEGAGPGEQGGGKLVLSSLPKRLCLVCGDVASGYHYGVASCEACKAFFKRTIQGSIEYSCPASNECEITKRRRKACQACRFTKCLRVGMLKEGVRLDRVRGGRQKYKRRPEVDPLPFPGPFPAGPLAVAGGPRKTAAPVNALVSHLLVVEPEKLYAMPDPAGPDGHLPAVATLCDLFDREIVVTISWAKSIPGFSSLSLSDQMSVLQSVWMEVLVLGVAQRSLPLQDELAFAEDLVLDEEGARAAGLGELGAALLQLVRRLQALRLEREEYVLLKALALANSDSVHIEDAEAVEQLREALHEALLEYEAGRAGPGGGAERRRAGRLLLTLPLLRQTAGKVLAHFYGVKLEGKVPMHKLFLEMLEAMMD", "assay": "ATG_ERRa_TRANS: Attagene TRANS-FACTORIAL HepG2 Assay for human Estrogen-Related Receptor alpha (ERRa) (AID 2282971)", "conditions": "HepG2 Attagene TRANS reporter, ERRa transactivation", "protocol": "ATG_TRANS is a cell-based, multiplexed-readout assay that uses HepG2, a human liver cell line, with measurements taken at 24 hours after chemical dosing in a 24-well plate.ATG_ERRa_TRANS is one of 30 assay component(s) measured or calculated from the ATG_TRANS assay. It is designed to make measurements of mRNA induction, a form of inducible reporter, as detected with fluorescence intensity signals by Reverse transcription polymerase chain reaction (RT-PCR) and Capillary electrophoresis technology.Data from the assay component ATG_ERRa_TRANS was analyzed into 1 assay endpoint. This assay endpoint, ATG_ERRa_TRANS, was analyzed in the positive analysis fitting direction relative to DMSO as the negative control and baseline of activity. Using a type of inducible reporter, measures of mRNA for gain-of-signal activity can be used to understand the reporter gene at the transcription factor-level as they relate to the gene ESRRA. Furthermore, this assay endpoint can be referred to as a primary readout, because this assay has produced multiple assay endpoints where this one serves a reporter gene function. To generalize the intended target to other relatable targets, this assay endpoint is annotated to the nuclear receptor intended target family, where the subfamily is steroidal.\nHuman liver HepG2 cells are transiently transfected with multiple reporter transcription units (MRTUs) in 6-well plates using FuGene 6 reagent (Roche; 3 ml FuGene/1 mg DNA). The MRTU constructs are regulated by a cis-regulating element (promoter). […] A major difference between the CIS and TRANS system is that in CIS activities of endogenous TFs are measured, whereas the TRANS assay evaluates changes in activities of exogenous, chimeric NR-Gal4 proteins. […] At the end of 24 hour incubation, total RNA was isolated using TriZol reagent (Invitrogen). The isolated RNA is then reverse-transcribed using oligo(dT) primer and Mo-MLV reverse transcriptase (Invitrogen) with DNAse I (Ambion) treatment for 30 min. The one-tenth of the produced cDNA was amplified by PCR using Taq DNA polymerase (Invitrogen) and two reporter sequence-specific primers. The PCR products were fluorescently labeled by primer extension with 6-arboxyfluorescein (6-FAM) 5'-labeled reporter sequence-specific primer (2 min at 95 C, 20 s at 68 C and 10 min at 72 C) and these products were digested with 5U of HpaI (New England Biolabs) for 2h at 37 C. The fragments were purified using Qiaquick PCR columns (Qiagen), analyzed on an ABI 3130xL genetic analyzer (Applied Biosystems) with peak positions identified by using a set of X-rhodamine (ROX)-labeled MapMarker1000 molecular weight standards (BioVentures). The raw capillary electrophoresis data was processed using Attagraph software (Attagene).", "values": [{"compound": "c1cc2ccc3cccc4ccc(c1)c2c34", "outcome": "inactive"}, {"compound": "Clc1ccc(C(Cl)(Cl)Cl)cc1", "outcome": "inactive"}, {"compound": "OCC(O)CO", "outcome": "inactive"}, {"compound": "CC(C)(O)C(=O)Nc1ccc([N+](=O)[O-])c(C(F)(F)F)c1", "outcome": "inactive"}, {"compound": "CC(c1ccc(O)cc1)(c1ccc(O)cc1)c1ccc(O)cc1", "outcome": "inactive"}, {"compound": "C=CC(N)=O", "outcome": "inactive"}, {"compound": "Clc1ccc(C(c2ccccc2Cl)C(Cl)(Cl)Cl)cc1", "note": "(stereo unspecified)", "outcome": "inactive"}, {"compound": "ClC1=C(Cl)[C@]2(Cl)[C@@H]3[C@H]4C[C@H]([C@@H]5O[C@H]45)[C@@H]3[C@@]1(Cl)C2(Cl)Cl", "outcome": "inactive"}, {"compound": "CN(C)CCO", "outcome": "inactive"}, {"compound": "Cc1ccc(O)c(C)c1", "outcome": "inactive"}, {"compound": "O=C(O)C(F)(F)C(F)(F)C(F)(F)C(F)(F)C(F)(F)C(F)(F)C(F)(F)C(F)(F)C(F)(F)F", "outcome": "inactive"}]}]}
